The record followed here is PubChem BioAssay (NCI).

This is part of a sample that, as a whole, favours compounds with a hit. Of some 83,000 tested, about 20% had one in any assay.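 How to read the values: 0–100, growth inhibition (40 = 60% inhibited); 0, no net growth; -100 to 0, cell death (-40 = 40% of starting cells died; -100 = all dead).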 Unmarked numbers belong to inactive results. Activity calls are given as the source filed them. Rule for the calls: active = growth percent below 10; inactive = the rest.

Holding throughout (assay): NCI-60 one-dose screen, 48 h (100 = growth as untreated, 0 = no growth, -100 = all killed)
One experiment concerns NCI-H23 lung. Particulars: 10 µM unless noted.
The subject of the next experiment is NCI-H226 lung. Particulars: 10 µM unless noted.
The test system of the next experiment is NCI-H322M lung. Particulars: 10 µM unless noted.
The next experiment deals with NCI-H460 lung. Conditions: 10 µM unless noted.
A further experiment has as its system HOP-92 NSCLC. Particulars: 10 µM.
Another experiment has as its system NCI-H522 lung. Particulars: 10 µM.
Another experiment relates to A549/ATCC NSCLC. Conditions: 10 µM unless noted.
Another experiment deals with 786-0 renal. Particulars: 10 µM unless noted.
A further experiment concerns HOP-62 NSCLC. Conditions: 10 µM unless noted.
The test system of a further experiment is COLO 205 colon. Particulars: 10 µM unless noted.

With `COC(c1ccccc1)C(Br)C(=O)c1ccccc1` (centres undefined), the growth with NCI-H23 lung was 109%; in the experiment on NCI-H226 lung, 92.5%; in the experiment on NCI-H322M lung, 96.2%; in the experiment with NCI-H460 lung it was 127%; with HOP-92 NSCLC, 71.1%; in the experiment with NCI-H522 lung, 74.9%. The growth was 95.3% in the experiment on A549/ATCC NSCLC and 92.2% in the experiment with 786-0 renal.

For `CC1=NN(c2cccc(Cl)c2)C(=O)/C1=C\c1cn(-c2nc(N3CCOCC3)nc(N3CCOCC3)n2)c2ccccc12`, the growth in the experiment with NCI-H23 lung was 100%; with NCI-H226 lung it was 99.8%; with NCI-H322M lung it was 91.9%; in the experiment on NCI-H460 lung it was 112%; with HOP-92 NSCLC, 90.6%; in the experiment on NCI-H522 lung, 88.9%. The growth in the experiment on A549/ATCC NSCLC was 99.2%; in the experiment with 786-0 renal, 102%.

Regarding `CC(=O)N1CCN(CCNC(=O)n2cc(-c3ccncc3)c(-c3cc(O)cc(Cl)c3)n2)CC1`, the growth with NCI-H23 lung was 99.7%; in the experiment with NCI-H226 lung, 102%; in the experiment with NCI-H322M lung, 106%; in the experiment with HOP-62 NSCLC it was 94.2%; in the experiment with A549/ATCC NSCLC, 102%; in the experiment with 786-0 renal it was 67.8%. In addition, in the experiment with COLO 205 colon, the growth is 86.8%.

In the case of `COc1ccc(/C=C2\SC(=O)N(Cc3cc(=O)oc4ccc(OC)cc34)C2=O)cc1`, the growth was 71.6% with NCI-H23 lung; 67.9% in the experiment with NCI-H226 lung; 84.9% in the experiment on NCI-H322M lung; 94.1% in the experiment on NCI-H460 lung; 86% in the experiment on HOP-92 NSCLC; 77.9% in the experiment on NCI-H522 lung. Also, the growth was 96.4% in the experiment with A549/ATCC NSCLC and 83.9% in the experiment on 786-0 renal.

Regarding `[2H]c1nc(=Nc2cc(NC(=O)C=C)c(N(C)CCN(C)C)cc2OC)[nH]c(-c2cn(C([2H])([2H])[2H])c3ccccc23)c1[2H]`, the growth was 60.3% in the experiment with NCI-H23 lung; 75.2% with NCI-H226 lung; 2.1% (active) in the experiment on NCI-H322M lung; 57.3% in the experiment with NCI-H460 lung; 22.9% in the experiment on HOP-92 NSCLC; 13.3% with NCI-H522 lung. Besides, the growth in the experiment on A549/ATCC NSCLC was 40.6%; in the experiment on 786-0 renal, 48.7%.

As for `O=C1c2ccccc2CCc2ccccc21`, the growth is 100% in the experiment on NCI-H23 lung; 100% in the experiment on NCI-H226 lung; 92.7% in the experiment with NCI-H322M lung; 108% in the experiment with NCI-H460 lung; 78.7% in the experiment with HOP-92 NSCLC; 86.4% in the experiment on NCI-H522 lung. The growth in the experiment on A549/ATCC NSCLC is 98.5%; in the experiment with 786-0 renal, 109%.

Regarding `COc1cc2ncnc(-n3ncc4cc(NC(=O)Nc5ccc(Cl)c(Cl)c5)ccc43)c2cc1OC`, the growth with NCI-H23 lung was -54% (active); in the experiment on NCI-H226 lung, -63.4% (active); in the experiment on NCI-H322M lung it was -46.1% (active); in the experiment on NCI-H460 lung it was -53.9% (active); with HOP-92 NSCLC it was -57.2% (active); in the experiment with NCI-H522 lung it was 1.38% (active). The growth was 0.341% (active) in the experiment with A549/ATCC NSCLC and -43.4% (active) with 786-0 renal.

On to `CCOC(=O)c1c(C)oc2ncnc(Nc3ccc(NC(=O)Nc4cccc(Cl)c4)cc3)c12`, for which the growth with NCI-H23 lung was 64.1%; in the experiment with NCI-H226 lung, 54.8%; in the experiment with NCI-H322M lung it was 83.6%; in the experiment with NCI-H460 lung it was 67.2%; in the experiment on HOP-92 NSCLC, 50.7%; in the experiment on NCI-H522 lung it was 57.2%. The figures for the growth with A549/ATCC NSCLC and with 786-0 renal were 32.3% and 79.1%, respectively.

Consider `COc1nc(OC)nc(-c2cc(-c3cc(OC)c(OC)c(OC)c3)no2)n1`, for which the growth with NCI-H23 lung was 101%; in the experiment on NCI-H226 lung, 92.8%; with NCI-H322M lung it was 115%; in the experiment with NCI-H460 lung, 101%; with HOP-92 NSCLC it was 95.4%; in the experiment on NCI-H522 lung, 95.7%. Also, the growth with A549/ATCC NSCLC is 88.8%; in the experiment with 786-0 renal, 93.9%.

Turning to `Cc1c(Cc2ccccc2)c(=O)oc2c(C)c(OCc3n[nH]c(=S)o3)ccc12`, the growth in the experiment with NCI-H23 lung is 57.7%; with NCI-H226 lung, 84.8%; in the experiment on NCI-H322M lung, 63.8%; with NCI-H460 lung, 3.31% (active); with HOP-92 NSCLC, 57.8%; in the experiment on NCI-H522 lung, 61%. Moreover, the growth was 26.9% with A549/ATCC NSCLC and 68.9% in the experiment on 786-0 renal.

As to `CNCCCNCCCCNCCCN1C(=O)c2ccc3c4c(ccc(c24)C1=O)C(=O)N(CCCNCc1ccccc1OC)C3=O`, the growth with NCI-H23 lung was 24.9%; in the experiment on NCI-H226 lung, 35.7%; in the experiment with NCI-H322M lung it was 22.8%; in the experiment with NCI-H460 lung it was 13.5%; with HOP-92 NSCLC, 69%; in the experiment on NCI-H522 lung, 31.3%. Further, the growth in the experiment with A549/ATCC NSCLC was 21.6%; with 786-0 renal, 38.6%.

As to `COc1ccc(-c2cc(C#N)c(NNC(C)=O)[nH]2)cc1`, the growth was 91.4% in the experiment on NCI-H23 lung; 104% with NCI-H226 lung; 117% in the experiment with NCI-H322M lung; 128% with NCI-H460 lung; 178% in the experiment with HOP-92 NSCLC; 107% with NCI-H522 lung. The growth is 115% in the experiment with A549/ATCC NSCLC, 95.3% with 786-0 renal and 129% in the experiment with COLO 205 colon.

Take `Nc1ncn([C@@H]2O[C@H](CO)[C@@H](O)C2(F)F)c(=O)n1`: the growth in the experiment on NCI-H23 lung was 30.6%; with NCI-H226 lung, 52.3%; with NCI-H322M lung it was 70%; in the experiment with NCI-H460 lung it was 9.34% (active); in the experiment on HOP-92 NSCLC, 34.3%; in the experiment on NCI-H522 lung, 86.9%. Besides, the growth in the experiment with A549/ATCC NSCLC is 37.9%; in the experiment with 786-0 renal, 26.3%.

For the compound `O=C(/C=C1\C(=O)N(Cc2ccccc2)c2ccccc21)c1ccc(OCCN2CCCCC2)cc1`, the growth in the experiment with NCI-H23 lung is 58.9%; in the experiment with NCI-H226 lung, 84.6%; with NCI-H322M lung, 92.6%; in the experiment with NCI-H460 lung, 87.7%; with HOP-92 NSCLC, 10.7%; in the experiment on NCI-H522 lung, -44.5% (active). Moreover, the growth in the experiment with A549/ATCC NSCLC was 83%; in the experiment with 786-0 renal, -74.3% (active); in the experiment on COLO 205 colon it was -34% (active).

For the compound `CC(C)OC(=O)[C@H](C)N[P@@](=O)(OC[C@@]1(C)O[C@@H](n2cc(F)c(N)nc2=O)C[C@@H]1O[P@](=O)(N[C@@H](C)C(=O)OC(C)C)Oc1ccccc1)Oc1ccccc1`, the growth in the experiment with NCI-H23 lung was 94.4%; in the experiment with NCI-H226 lung it was 96.4%; with NCI-H322M lung, 102%; with NCI-H460 lung, 28.7%; with HOP-92 NSCLC, 85.1%; in the experiment with NCI-H522 lung, 85.6%. Besides, the growth with A549/ATCC NSCLC is 92.2%; in the experiment on 786-0 renal it was 104%.

Take `Cc1nnc(/N=C2\NC(=O)/C(=C/C=C/c3ccccc3)S2)s1`: the growth is 55.2% in the experiment on NCI-H23 lung; 78% with NCI-H226 lung; 72.8% in the experiment on NCI-H322M lung; 24.5% with NCI-H460 lung; 56.9% in the experiment with HOP-92 NSCLC; 1.52% (active) in the experiment on NCI-H522 lung. The growth in the experiment with A549/ATCC NSCLC was 39.8%; with 786-0 renal, 66.9%.
